# Screen size: about 6,200 compounds; about 2,900 (47%) were called active. Rule as the data show it: active = inhibition above about 50%; inactive = the rest. So high a share suggests a set chosen from earlier hits. The list shows a part of the results.
# Assay: Mycobacterium tuberculosis growth inhibition, primary screen (AID 1259343)
# Settings: inhibition: at 10 µM, active compounds read high; outcome: 10 uM
row,Structure (SMILES),inhibition
1,Cc1nnc2sc(COc3ccc(Cl)cc3Cl)nn2c1=O,78.4% (active)
2,Cc1nc(N2CCNC(=O)C2)c2c(CC(C)C)csc2n1,-15.6% (inactive)
3,O=C(CSc1ncnc2c1cnn2-c1ccc(F)cc1)Nc1ccon1,68.2% (active)
4,CCN1CCN(c2c(CN(C(=O)Nc3ccc(SC)cc3)C(C)C)c(C)nn2-c2cccc(F)c2)CC1,74.4% (active)
5,c1ccc(-c2nnc(CSc3nnc(-c4ccccc4)o3)o2)cc1,101% (active)
6,CN(Cc1ccco1)C(=O)c1sc2cc(F)ccc2c1Cl,20.1% (inactive)
7,O=C(Nc1ccc(-n2cccn2)cc1)C1CCN(Cc2ccccn2)CC1,90.4% (active)
8,CC1CCC(N(C(=O)Nc2nccs2)C2CC2)CC1 (stereo not given),53.1% (active)
9,CCc1c(C)nc(-n2nc(C)cc2NC(=O)c2ccc(OC)cc2OC)[nH]c1=O,-4.11% (inactive)
10,Cc1ccc(C)c2[nH]c(=O)c(CCNC(=S)NCCc3ccccc3)cc12,51.5% (active)
11,Cc1ccsc1/C=C/c1cc(C(F)(F)F)[nH]c(=O)n1,36.8% (inactive)
12,COc1cccc(-c2nc3ccc(-c4cccc(Cl)c4)cn3c2CN2CCNCC2)c1,23.2% (inactive)
13,CCCCNC(=S)NN=Cc1ccc(C)s1,71% (active)
14,CCCCCCCCON1C(=O)C2C3C=CC(O3)C2C1=O (stereo not given),8.42% (inactive)
15,Cc1ccc(-c2noc(CC#N)n2)cc1,77.1% (active)
16,Cc1nc2ccc(N)cc2s1,94.6% (active)
17,O=c1c(Cl)c(Cl)cnn1Cc1cc(-c2cccs2)on1,99.8% (active)
18,Nc1ncc(Br)cc1S(=O)(=O)N1CCCCC1,77.9% (active)
19,CCCc1nnc(SCc2ccc(OCCC(C)C)cc2)n1N,37.1% (inactive)
20,O=C1C(=Cc2cccs2)CCCC1=Cc1cccs1,91.6% (active)
21,O=S(=O)(Nc1ccc(Cl)cc1F)c1ccc(Br)cc1Cl,71% (active)
22,O=C(CCc1ccc(O)cc1)N1CCOC(c2ccc(Cl)cc2)C1 (stereo not given),19.6% (inactive)
23,CCOc1ccc(C2CC(c3ccc(F)cc3)=NN2C(=O)CN(C)C2CCCCC2)cc1 (stereo not given),-49.7% (inactive)
24,CCc1c(C)nc(-n2nc(C)cc2NC(=O)c2ccc(C(F)(F)F)cc2)[nH]c1=O,101% (active)
25,Cc1cc(C(=S)N=P(N(C)C)(N(C)C)N(C)C)c(C)n1-c1ccccc1,98.9% (active)

row,Structure (SMILES),inhibition
1,CN(C)c1ccc(-c2nc3c(C(=O)NNc4cccc(Cl)c4)cccc3[nH]2)cc1,85.1% (active)
2,Cc1ccc(-c2nc(CN3CCc4ccccc4C3)co2)c(C)c1,27.7% (inactive)
3,O=C(c1cc(F)ccc1F)C1CCCN(Cc2cccc3cnccc23)C1 (stereo not given),inactive
4,c1ccc(-c2ccc(CCC3CCN(Cc4cccs4)CC3)cc2)cc1,43.2% (inactive)
5,Brc1ccccc1C1N=C(c2ccccc2)NO1 (stereo not given),67.1% (active)
6,Cc1ccc2nc(-c3ccc(NS(C)(=O)=O)cc3)sc2c1,29.5% (inactive)
7,S=C(NN=Cc1cccs1)NC1CCCCC1,87.5% (active)
8,O=C(Nc1nnc(SCc2ccc(F)cc2)s1)c1ccccc1Br,27.4% (inactive)
9,CN(Cc1ccc(C(N)=O)cc1)c1cccc(F)c1C#N,13.8% (inactive)
10,CCN(C(=O)c1cc(C)c(-c2ccc(F)cc2)s1)C1CCC1,24.1% (inactive)
11,Clc1ccc(-c2noc(COc3ccc4c(c3)OCO4)n2)cc1,18.1% (inactive)
12,CCOC(=O)C(CC)Sc1ncnc2c1nnn2-c1ccc(F)cc1 (stereo not given),36.5% (inactive)
13,CC(=O)C1=C(O)CC(c2ccccc2)SC1=Nc1ccccc1 (stereo not given),57.6% (active)
14,CC(C)c1ccc(-n2nnnc2SC(C)c2nnc(-c3ccc([N+](=O)[O-])cc3)o2)cc1 (stereo not given),18.5% (inactive)
15,CCCNC(=O)c1ccc(Oc2ccc(F)cc2)cc1,90.3% (active)
16,O=C(CN1CCCC1c1ccccc1)Nc1cc(F)cc(F)c1 (stereo not given),2.2% (inactive)
17,C=CCSc1nnc2c3ccccc3n(CC=C)c2n1,28.1% (inactive)
18,CSc1nnc(SCc2cc(C)no2)s1,27.2% (inactive)
19,Clc1ccccc1C1CCN(Cc2nc(-c3cccs3)no2)C1 (stereo not given),96.1% (active)
20,COc1ccc(CN2CCN(C(c3ccc(F)cc3)c3ccc(F)cc3)CC2)c(OC)c1OC,29.5% (inactive)
21,CN(CC1CCCCO1)C(=O)c1cc(COc2cncc(Cl)c2)on1 (stereo not given),95.4% (active)
22,COCCN(C)C(=O)c1cc(COc2cc(C)c(Cl)c(C)c2)on1,inactive
23,O=C(Nc1nnc(C2CC2)s1)N1CCC(Cc2cccc(F)c2)CC1,-2.76% (inactive)
24,CCCCc1ccc(NC(=O)CSc2n[nH]c(=O)c3cc(-c4ccco4)nn23)cc1,98.1% (active)
25,O=C1Nc2ncccc2Oc2cc(F)cc(O)c21,81.3% (active)

row,Structure (SMILES),inhibition
1,CCCCc1ccc(N2C(N)=CS/C2=C(/C#N)S(=O)(=O)c2ccccc2)cc1,89.6% (active)
2,O=S(=O)(NC1CCc2cc(F)ccc21)c1ccc2c(c1)CCC2 (stereo not given),10.6% (inactive)
3,Cc1ccc(C(=O)C(C#N)C(=O)C2CCCC(C(F)(F)F)C2)s1 (stereo not given),101% (active)
4,NC(=O)c1ccnc(N2CCN(Cc3ccc(Cl)c(Cl)c3)CC2)c1,89.4% (active)
5,S=c1[nH]cc(-c2ccc(Cl)cc2)o1,-9.85% (inactive)
6,CN1CCN(C(c2ccc(Cl)cc2)c2cc(Cl)c3cccnc3c2O)CC1 (stereo not given),90.6% (active)
7,CCOC(=O)CSc1ncnc2c1nnn2Cc1ccc(Cl)cc1,-17.6% (inactive)
8,CC1COCCN1C(=O)NC(c1cc(F)ccc1F)C1CC1 (stereo not given),-42.7% (inactive)
9,Cc1nc(COc2ccccc2C(=O)Nc2ccc(Cl)cc2C)cs1,-36.5% (inactive)
10,O=C(NCCc1ccc2c(c1)OCCO2)C12CC3CC(CC(C3)C1)C2,45.1% (inactive)
11,Cc1ccc(CSc2nc(CC(=O)NCCC(C)C)cs2)cc1,5.27% (inactive)
12,CN(C)C(=O)CSc1nnc(-c2ccc(Cl)cc2)n1C,0.36% (inactive)
13,CC(=O)c1ccc(OC(=O)COc2ccc(Oc3ccc(C)cc3)cc2)cc1,88.7% (active)
14,CCc1ccc(CNC(=O)c2ccc(Cl)s2)s1,45% (inactive)
15,O=S(=O)(C1=Cc2ccccc2CC1)N1CCC2CCCCC2C1 (stereo not given),21.1% (inactive)
16,N#Cc1ccccc1Cn1nnc(-c2ccccc2)n1,-34.2% (inactive)
17,Fc1ccc(-c2cnc(CSc3nnnn3C3CC3)o2)cc1,8.58% (inactive)
18,FC(F)(F)c1nc(Nc2ccc3c(c2)OCCCO3)c2ccccc2n1,100% (active)
19,Cc1coc2c1C(=O)C(=O)c1c-2ccc2c1CCCC2(C)C,58.8% (active)
20,Cc1ccc(-c2cc(C(=O)N3CCCC3C3CCCC3)n[nH]2)s1 (stereo not given),31.1% (inactive)
21,Cc1ccc2nc(-c3ccncc3)cc(-c3ccccc3)c2c1,53.7% (active)
22,C=CCNC(=O)N(Cc1ccccn1)c1ccc(Oc2cccc(F)c2)nc1,39.1% (inactive)
23,CC(Cc1ccccc1F)NCc1noc(-c2ccc3c(c2)OCO3)n1 (stereo not given),59.5% (active)
24,Nc1ccc(-c2nc(-c3ccccc3)c3cc(N)ccc3n2)cc1,29.6% (inactive)
25,O=c1c2c3c(sc2[nH]c(=S)n1CC1CCCO1)CCCC3 (stereo not given),68.2% (active)

row,Structure (SMILES),inhibition
1,COc1cccc(C(=O)NC(C)C23CC4CC(CC(C4)C2)C3)c1 (stereo not given),62.8% (active)
2,CCOC(=O)c1c(C)[nH]c(N=Nc2ccc3c(c2)OCO3)c1C,104% (active)
3,OCC1(Cc2ccccc2)CCCN(Cc2ccc(-c3ccco3)cc2)C1 (stereo not given),inactive
4,CCc1nnsc1C(=O)Nc1cc(F)c(N2CCCC2)c(F)c1,37.1% (inactive)
5,CC(OC(=O)c1ccc([N+](=O)[O-])o1)C(=O)Nc1ccccc1OC(F)F (stereo not given),101% (active)
6,CCCCCCC1C(C#N)=C(N)SC(N)=C1C#N,24.4% (inactive)
7,COc1cccc(C(=O)N2CCC(c3nc(-c4ccc(C(F)(F)F)cc4)no3)CC2)c1,30.8% (inactive)
8,CCCc1cc(=O)[nH]c(-n2nc(C)cc2NC(=O)Cc2ccccc2)n1,99.9% (active)
9,Cc1nnc(NC(=O)c2ccc(S(=O)(=O)Nc3cccc(C(F)(F)F)c3)o2)s1,66.4% (active)
10,Cc1ccn2c(=O)nc(SCc3ccc(Cl)cc3)nc2c1,77.5% (active)
11,CC(C)OC(=O)c1ccc(NC(=O)CCCC(=O)O)cc1,50.8% (active)
12,O=[N+]([O-])c1ccc(Sc2nnc(-c3ccco3)o2)c([N+](=O)[O-])c1,57.5% (active)
13,CC(C)(C)C1CCc2c(C(=O)N/N=C\c3ccoc3)csc2C1 (stereo not given),79.8% (active)
14,Brc1ccccc1OCc1cnn(-c2ccccc2)n1,21.9% (inactive)
15,CC(NC(=O)c1cc(Cl)ccc1NS(C)(=O)=O)c1ccc2c(c1)OCO2 (stereo not given),7.73% (inactive)
16,CN1CCN(CC(O)COc2ccc(C34CC5CC(CC(C5)C3)C4)cc2)CC1 (stereo not given),101% (active)
17,Oc1ccc2ccccc2c1C=NNc1nnc(-c2ncc[nH]2)c2ccccc12,99% (active)
18,O=C1CCCCC1Sc1nnnn1-c1ccc(O)cc1 (stereo not given),41% (inactive)
19,OC(CN1CCCCCC1)CN1c2ccccc2Sc2ccccc21 (stereo not given),40.6% (inactive)
20,COc1ccc(Nc2c([N+](=O)[O-])ccc3c2=NC2(CCCCC2)N=3)cc1,47.2% (inactive)
21,O=C(C1CCCC1)N1CCN(c2nc(-c3ccccc3Cl)nc3cc(Cl)ccc23)CC1,24.6% (inactive)
22,Cc1ccc2nc3sc(C(=O)O)cc3cc2c1,7.83% (inactive)
23,COc1ccc(-c2ccc(C(=O)NS(C)(=O)=O)c(F)c2)c(F)c1,55.6% (active)
24,CCc1ccc(CN(C)Cc2nc(-c3cccc(Cl)c3)no2)nc1,24.1% (inactive)
25,Cc1ccc(CN(C)C(=O)COc2ccc(O)cc2)o1,80.2% (active)
